Compounds with a hit are over-represented: about 21% of the library has one in this group of screens.
Pf growth 96h: Primary qHTS for delayed death inhibitors of the malarial parasite plastid, 96 hour incubation. Potency, µM (titrated, usually from 28.7 µM), most hits filed as inhibitors. P. falciparum luciferase reporter growth, 96 h. AID 504834, 2011. 6.9% of 320,000 active
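Erythrocytes infected with luciferase-expressing P. falciparum were dispensed at 2% hematocrit and 0.05% parasitemia (final), then incubated with compounds 96 hours at 37 C in 5% CO2. Luminescence after detection reagent addition reported growth.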
Cycloheximide cs: Cycloheximide Counterscreen for Small Molecule Inhibitors of Shiga Toxin; max response, %; 12% of 300,000 active; cell reporter, cycloheximide protein synthesis inhibition counterscreen; AID 2314, 2010; in the data active means max response mostly above about 13%, no sharp cut-off; inactive means mostly below about 14%; further: read at 38.3 µM for the half of the compounds with a filed dose
SARS PLP yeast: qHTS of Yeast-based Assay for SARS-CoV PLP; Potency, µM (series often up to 32.9 µM), usual class: activators; S. cerevisiae expressing SARS-CoV PLpro, growth rescue; 0.19% of 330,000 active; AID 485353, 2010; calls by dose curve; further: nearly all actives have a fitted effect of over 55% in size
NS1 function inh: qHTS Assay for Inhibitors of Influenza NS1 Protein Function; Potency, µM (series often up to 46.1 µM); 0.4% of 270,000 active; calls by dose curve; further: actives are rising curves; nearly all actives have a fitted effect of over 50% in size
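Growth recovery, yeast-based: influenza A NS1 expressed in S. cerevisiae causes slow growth, and suppressors are detected by OD600. The parent strain without NS1 is used as positive control.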
Pf growth 48h: Primary qHTS for delayed death inhibitors of the malarial parasite plastid, 48 hour incubation; P. falciparum luciferase growth in erythrocytes, 48 h; Potency, µM (top dose mostly 28.7 µM), actives largely listed as inhibitors; 5.9% of 310,000 active; AID 504832, 2011
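Luciferase-expressing P. falciparum in infected erythrocytes (2% hematocrit, 0.1% parasitemia final) in RPMI 1640/0.5% Albumax were exposed to compound for 48 hours at 37 C, 5% CO2; growth read as luminescence.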
Shiga inhibitor: A qHTS for Small Molecule Inhibitors of Shiga Toxin; Vero cells, Shiga toxin protein synthesis inhibition reporter; inhibition, % at 38.7 µM; 9.2% of 290,000 active; AID 2315, 2010; in the data active means inhibition mostly above about 28%, no sharp cut-off; inactive means mostly below about 43%
Each line names hits and unclear results; the compound was inactive in the other large screens. Unless noted, the call rests on the fitted dose curve; in most records, active means well fitted inhibition curve with a large enough effect; inconclusive means small, poorly fitted or top-dose-only effect, or another doubt; inactive means no such curve, though single readings can be large or run the other way.

Cc1[nH]c(N=Nc2ccccc2)nc1N=Nc1ccccc1	Pf growth 96h 9.3µM, Pf growth 48h 3.7µM, Shiga inhibitor 71
O=C(CCC1CCCN(C(=O)c2ccc3cc[nH]c3c2)C1)NCc1ccc(F)c(F)c1 (stereo unspecified)	Pf growth 96h inconclusive, Cycloheximide cs 29, Pf growth 48h inconclusive, Shiga inhibitor 30
CCCCn1c(CNC(=O)c2cccs2)nc2ccccc21	Pf growth 96h 2.1µM, Pf growth 48h 5.2µM
O=C(Cc1ncc(C(F)(F)F)cc1Cl)NNc1cccc(F)n1	none
O=C(O)[C@H](CCc1ccccc1)N1C(=O)c2ccccc2C1=O	none (no result: Pf growth 96h, Cycloheximide cs, SARS PLP yeast, Pf growth 48h, Shiga inhibitor)
COC(=O)c1ccccc1NC(=O)C(C)NS(=O)(=O)c1ccc(OC)cc1 (stereo unspecified)	Pf growth 48h 1.3µM (no result: Pf growth 96h)
Cc1c(C(=O)N2CCc3ccccc3C2)oc2ccc(Br)cc12	Pf growth 48h inconclusive (no result: Cycloheximide cs, NS1 function inh, Shiga inhibitor)
Cc1cccc(CNC(=O)Cc2csc3ccccc23)c1	Cycloheximide cs 63, Shiga inhibitor 75 (no result: Pf growth 96h, SARS PLP yeast, NS1 function inh, Pf growth 48h)
CCOc1ccccc1C(=O)N1CCN=C1SCc1cccnc1	none
Cc1ccc(NC(=O)CC2C(=O)N(Cc3ccccc3)C(=S)N2NC(=O)c2ccccc2)c(C)c1 (stereo unspecified)	Pf growth 96h inconclusive, Pf growth 48h inconclusive
CCCc1ccc(OCc2ccc(C(=O)OC)o2)c(OC)c1	Cycloheximide cs 76.3, Shiga inhibitor 146.2
Cc1ccccc1C(=O)Nc1cccc(NC(=O)c2ccccc2[N+](=O)[O-])c1	none
COc1ccc(NC(=O)CC23CC4CC(CC(Br)(C4)C2)C3)c(OC)c1	none
COc1ccc(-c2csc(N3CCC(c4ccccc4)C3)n2)cc1 (stereo unspecified)	NS1 function inh inconclusive
O=C(Nc1sc2c(c1C(=O)O)CCC2)c1cccs1	Cycloheximide cs 48.2, Shiga inhibitor 114.6
CC(C)Nc1nnc(SC(C)C(=O)Nc2ccc(Cl)cn2)s1 (stereo unspecified)	none
Cc1c(C=O)c2ccccc2n1CCOc1ccccc1F	Pf growth 96h 8.28µM, SARS PLP yeast inconclusive, Pf growth 48h inconclusive
CC(=O)c1cc(C#N)c(SCC(=O)OC(C)C)nc1C	Pf growth 96h inconclusive, Cycloheximide cs 18, Pf growth 48h inconclusive, Shiga inhibitor 26
CC1(c2ccccc2)CC(c2ccccc2)=Nc2nonc2N1 (stereo unspecified)	Pf growth 96h inconclusive, Pf growth 48h 1.5µM
COc1cc(C(C(=O)NCc2ccccc2)N(Cc2ccco2)C(=O)c2cnccn2)cc(OC)c1OC (stereo unspecified)	Pf growth 48h 9.3µM (no result: NS1 function inh)
CCC(=O)N1CCN(c2ccccc2NC(=O)COc2cc(C)ccc2C(C)C)CC1	Pf growth 48h 3.3µM (no result: Pf growth 96h)
COc1cccc(-c2nnc(-c3ccco3)o2)c1	Cycloheximide cs 60, Shiga inhibitor active
Cc1ccc(-c2c[n+](CC(=O)Nc3c(C)cccc3C)c3n2CCC3)cc1	Pf growth 96h 14.7µM, Pf growth 48h inconclusive
CN(C)S(=O)(=O)c1cccc(NC(=O)CN2C(=O)NC(CCc3ccccc3)C2=O)c1 (stereo unspecified)	Pf growth 48h inconclusive
NC(=O)COC(=O)c1ccccc1OCc1ccc(Cl)cc1	none (no result: NS1 function inh)
CC1CCCN(CCCNS(=O)(=O)c2cc(Br)cc3c2N(C(=O)C2CC2)CC3)C1 (stereo unspecified)	none
COc1ccc(Cn2nnnc2C(CC(C)C)N2CCN(c3ccccc3)CC2)cc1 (stereo unspecified)	Pf growth 48h 7.4µM
Cn1ccc2cc(NC(=O)Nc3cccnc3)ccc21	Cycloheximide cs 29.6, Shiga inhibitor 48.8 (no result: Pf growth 96h, SARS PLP yeast, NS1 function inh, Pf growth 48h)
C#CCOCCOCCOCCNc1nc(N2CCOCC2)nc(N2CCN(C(=O)[C@H]([C@@H](C)CC)n3cc([C@@H](N)Cc4ccc(O)cc4)nn3)CC2)n1	Pf growth 96h inconclusive, Pf growth 48h 1.47µM
COc1ccc2sc(-c3ccccc3OC)c(-c3ccc(O)cc3)c2c1	Pf growth 96h 2.33µM, Pf growth 48h inconclusive (no result: Cycloheximide cs, NS1 function inh, Shiga inhibitor)
COc1ccc(Nc2oc(-c3ccccc3)nc2C#N)cc1	Pf growth 96h inconclusive, Cycloheximide cs 14, Shiga inhibitor 70
CCOC(=O)c1nc(C)nc(Sc2n[nH]c(-c3ccccc3)n2)c1C	Pf growth 96h inconclusive, Pf growth 48h 10µM
CC(C)(C)NC(=O)c1cccc(NC(=O)c2cccc(O)c2)c1	Pf growth 96h inconclusive, Pf growth 48h inconclusive
Cc1cc(NC(=O)CSc2nc3cc(C)c(C)cc3cc2C)no1	none
Cc1cc(NC(=O)C2CCCCC2)ncc1NC(=O)c1ccccn1	none
CCN(CC)CCn1c(=N)n(CCOc2ccccc2)c2ccccc21	Pf growth 96h 8.3µM (no result: Pf growth 48h)
Cc1ccccc1Cn1nnc(C(=O)Nc2ccc3c(c2)OCCO3)c1N	none (no result: Cycloheximide cs, NS1 function inh, Shiga inhibitor)
Cc1[nH][nH]c(=O)c1C=NCc1cccs1	none (no result: NS1 function inh)
O=C(NNC(=O)c1ccccc1Br)c1ccc2nc[nH]c2c1	none
Cc1cc(C)nc(SCC(N)=O)n1	none
Cc1ccc[n+](CC(=O)Nc2ccc(N(C)C)cc2)c1	Pf growth 96h 5.22µM
O=C(c1ccc(Cl)c(S(=O)(=O)Nc2ccccc2C(=O)N2CCc3ccccc3C2)c1)N1CCc2ccccc2C1	Pf growth 96h inconclusive, NS1 function inh inconclusive, Pf growth 48h 10.4µM
O=C(CNC(=O)c1ccccc1F)NCc1ccccn1	none (no result: Pf growth 96h, Cycloheximide cs, NS1 function inh, Pf growth 48h, Shiga inhibitor)
c1ccc(-c2nc(-c3ccco3)cs2)nc1	Cycloheximide cs 30, Shiga inhibitor 107
Cc1ccc(NC(=O)CN(C)C(=O)C(Sc2ccccc2)c2ccccc2)cc1 (stereo unspecified)	Pf growth 96h inconclusive, Pf growth 48h inconclusive (no result: Cycloheximide cs, NS1 function inh, Shiga inhibitor)
COc1ccc(NC(=O)C2C(=O)N(CCO)C3(C)CC2c2ccccc2O3)cc1 (stereo unspecified)	none
COc1ccc(CSC(=N)N)cc1[N+](=O)[O-]	none (no result: Pf growth 48h)
CCOC(=O)c1sc(NS(=O)(=O)c2ccccc2)nc1C	Pf growth 96h inconclusive
CCN(CC)C(=O)COc1ccc(-c2nnc(Nc3ccc(OC)c(C(=O)NC)c3)c3ccccc23)cc1	Pf growth 96h 10.4µM, Pf growth 48h inconclusive
COc1cc(/C=C(/C#N)C(=O)Nc2ccc(C)cc2)ccc1Oc1nc(Cl)ncc1F	none
CC(C)(C)C(=O)OC/C(N)=N/OC(=O)c1ccc(Cl)cc1	Pf growth 96h inconclusive, Cycloheximide cs 24.5, Pf growth 48h inconclusive
O=C(N/N=C/c1ccc2c(c1)OCCO2)c1ccncc1	none
Cc1nc2c([nH]c3ccc(Br)cc32)s1	Pf growth 96h inconclusive, Cycloheximide cs 15, Shiga inhibitor 22
O=C1CS/C(=N\C(=O)N2c3ccccc3Sc3ccccc32)N1	Pf growth 48h inconclusive
COC(=O)c1ccc(COc2ccc(CNCc3ccc(Cl)cc3)cc2)cc1	Cycloheximide cs 34, Shiga inhibitor 43
O=C(Nc1cccc(F)c1)C1CCN(C(=O)N2CCOc3ccccc32)CC1	none
Cc1nc(SCc2ccc(Cl)c(Cl)c2)n[nH]1	Pf growth 96h inconclusive, Cycloheximide cs 16
O=C(CC1NCCC[C@H]1O)Cn1cnc2cc(Br)c(Cl)cc2c1=O (stereo partly specified)	Pf growth 96h inconclusive, Pf growth 48h 0.6µM (no result: Cycloheximide cs, SARS PLP yeast, NS1 function inh, Shiga inhibitor)
O=C(NN1C(=O)c2ccccc2C1=O)c1ccccc1[N+](=O)[O-]	none (no result: NS1 function inh)
Nc1ccc(N(CCO)CCO)cc1	Pf growth 48h inconclusive

Source: PubChem BioAssay (National Center for Advancing Translational Sciences (NCATS))
